Bioassay records (PubChem)
This is one part of a sample in which hits are shown more often than they occur.
TbPYK inhibitor = blocks Trypanosoma brucei pyruvate kinase; 410,000 tested, 0.12% active; Potency, µM (doses to about 76.8 µM), actives largely listed as inhibitors; Q57TT1; TbPYK enzyme, Kinase-Glo Plus ATP luminescence, 45 min; further: nearly all actives have a fitted effect of over 50% in size
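TbPYK + substrate in 50 mM TEA pH 7.2, 100 mM KCl, 10 mM MgCl2, 0.05% BSA, 0.01% Tween-20; cpd pinned; ADP 130 uM final; 45 min RT; Kinase-Glo Plus 10 min; luminescence endpoint.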
Sm TGR block = S. mansoni TGR enzyme inhibition | Q962Y6 | purified TGR, DTNB reduction, TNB absorbance 405 nm | Potency, µM (series often up to 114 µM), hits mostly inhibitors | 360,000 tested, 3% active; further: nearly all actives have a fitted effect of over 60% in size
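TGR 20 nM + NADPH 100 uM (dispensed conc.), cpd preinc 15 min RT; start with NADPH (500 uM addition) then DTNB (15 mM addition). Kinetic TNB absorbance, 405 nm filter. Four-parameter Hill fit across titration.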
Giardia FBPA inh-1 = blocks Giardia fructose-bisphosphate aldolase activity | Potency, µM (top dose mostly 59.6 µM), hits mostly inhibitors | 290,000 tested, 0.71% active | purified Giardia FBPA; further: nearly all actives have a fitted effect of over 55% in size
Target sequence (A8B2U2 whole entry, looked up): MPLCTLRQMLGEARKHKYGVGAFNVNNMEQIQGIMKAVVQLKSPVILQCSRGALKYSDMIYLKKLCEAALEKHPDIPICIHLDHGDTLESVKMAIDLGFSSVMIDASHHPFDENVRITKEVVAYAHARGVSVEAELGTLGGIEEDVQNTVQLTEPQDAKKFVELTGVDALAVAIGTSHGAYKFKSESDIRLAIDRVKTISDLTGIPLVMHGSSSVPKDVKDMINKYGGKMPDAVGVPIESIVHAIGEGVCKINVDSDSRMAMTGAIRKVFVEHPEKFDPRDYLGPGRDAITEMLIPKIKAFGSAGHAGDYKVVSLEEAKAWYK
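40 nM FBPA preincubated 10 min at RT with compound (up to 57.5 uM final), then substrate plus GAPDH/TPI/NAD/arsenate coupling and diaphorase/resazurin added. Fluorescence read after 20 min at RT, 525/598 nm.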
Cycloheximide cs = counter-screen hit for Shiga toxin inhibitors, cycloheximide. AID 2314. cell reporter, cycloheximide protein synthesis inhibition counterscreen. 300,000 tested, 12% active. max response, %; in the data active means max response mostly above about 13%, no sharp cut-off; inactive means mostly below about 14%; further: read at 38.3 µM for the half of the compounds with a filed dose
LmPK inhibitor = inhibitors of Leishmania mexicana pyruvate kinase. Q27686. purified LmPK, Kinase-Glo ATP luminescence, 1 h. Potency, µM (doses to about 57.5 µM), hits mostly inhibitors. 290,000 tested, 0.37% active. AID 1721
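ATP generated from ADP (0.1 mM) and PEP (0.5 mM) by 0.1 nM LmPK over 1 h at room temperature (pH 7.2 imidazole buffer) was detected by coupled luciferase luminescence. Values were normalized to uninhibited and no-enzyme wells.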
Shiga inhibitor = inhibitors of Shiga toxin in Vero cells; inhibition, % at 38.7 µM; Vero cells, Shiga toxin protein synthesis inhibition reporter; AID 2315; 290,000 tested, 9.2% active; in the data active means inhibition mostly above about 28%, no sharp cut-off; inactive means mostly below about 43%
Giardia growth = Giardia lamblia growth inhibition | shares compounds with Giardia FBPA inh-1 | Giardia lamblia trophozoite growth inhibition | Potency, µM (top dose mostly 57.5 µM), actives largely listed as inhibitors | 1,500 tested, 5% active;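 further: trophozoites exposed to compound for 48 h at 37 °C; nearly all actives have a fitted effect of over 70% in size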
Mammalian tox = mammalian cytotoxicity of Giardia aldolase inhibitor hits. Potency, µM (titrated, usually from 57.5 µM), actives largely listed as inhibitors. mammalian cell viability counter-screen, qHTS. 1,500 tested, 4% active. shares compounds with Giardia FBPA inh-1. AID 2786;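 further: Chinese hamster ovary cells used as mammalian cytotoxicity surrogate; viability measured as cellular ATP by luminescence; compound exposure lasted 48 h before reading; nearly all actives have a fitted effect of over 60% in size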
Giardia FBPA inh-2 = confirmation of Giardia fructose-bisphosphate aldolase inhibitors. shares compounds with Giardia FBPA inh-1. purified Giardia aldolase enzyme activity, qHTS. Potency, µM (doses to about 57.5 µM), most hits filed as inhibitors. 1,500 tested, 5% active. AID 2787; further: nearly all actives have a fitted effect of over 45% in size
Rabbit aldolase = selectivity test for Giardia aldolase inhibitors: rabbit aldolase; Potency, µM (doses to about 57.5 µM), hits mostly inhibitors; shares compounds with Giardia FBPA inh-1; AID 2794; Rabbit muscle FBPA enzyme inhibition, selectivity counter-screen; 1,500 tested, 4% active; further: nearly all actives have a fitted effect of over 60% in size
GAPDH counter = GAPDH inhibition flagged for Giardia aldolase hits. shares compounds with Giardia FBPA inh-1. 1,500 tested, 6% active. Potency, µM (series often up to 57.5 µM), actives largely listed as inhibitors. GAPDH coupling enzyme counterscreen, biochemical, qHTS; further: nearly all actives have a fitted effect of over 55% in size
Large screens that a line does not name were inactive (follow-up assays come after a bar, where shown); [ ] = dose if it differs, or a comment. Unless noted, the call rests on the fitted dose curve; in most records, active means well fitted curve in the direction sought with a large enough effect; inconclusive means small, poorly fitted or top-dose-only effect, or another doubt; inactive means no such curve, though single readings can be large; an effect the other way counts as inactive or inconclusive.

CCCCNC(=O)C(CC)Sc1nc2ccccc2c(=O)n1CCc1ccc(OC)c(OC)c1 (stereo not drawn)	none (no result: Giardia FBPA inh-1, Cycloheximide cs, LmPK inhibitor, Shiga inhibitor)
COc1ccc(NC(=O)C2=CC(c3ccc4c(c3)OCO4)=NS(=O)(=O)N2C)cc1	none (no result: Giardia FBPA inh-1, Cycloheximide cs, LmPK inhibitor, Shiga inhibitor)
O=C(Cc1ccccc1)NNC(=S)NC(=O)c1cccnc1	TbPYK inhibitor inconclusive, Giardia FBPA inh-1 7.1µM | Giardia growth inactive | Mammalian tox inactive | Giardia FBPA inh-2 inactive | Rabbit aldolase inactive | GAPDH counter inactive
Clc1cccc(CN2CCN(Cc3ccco3)CC2)c1	Giardia FBPA inh-1 14µM | Giardia growth inactive | Mammalian tox inactive | Giardia FBPA inh-2 inactive | Rabbit aldolase inactive | GAPDH counter inactive
CCN(CC)S(=O)(=O)c1cc(OC)ccc1N=Nc1ccc(O)c2ncccc12	Giardia FBPA inh-1 inconclusive | Giardia growth inactive | Mammalian tox 29.1µM | Giardia FBPA inh-2 inconclusive | Rabbit aldolase inactive | GAPDH counter inconclusive
O=C(Nc1ccc(F)cc1F)c1cc(=O)n(-c2ccccc2)c(=O)[nH]1	Giardia FBPA inh-1 7.9µM | Giardia growth inactive | Mammalian tox inactive | Giardia FBPA inh-2 inactive | Rabbit aldolase inactive | GAPDH counter inactive
COc1cccc(NC(=O)C2CCN(S(=O)(=O)c3ccc4[nH]c(=O)ccc4c3)CC2)c1	none
CC(C)NCC(=O)Nc1c2c(nc3ccccc13)CCC2	Giardia FBPA inh-1 17.7µM | Giardia growth inactive[10.4 µM] | Mammalian tox inactive | Giardia FBPA inh-2 inactive | Rabbit aldolase inactive | GAPDH counter inactive
COc1ccc2cc(C(=O)NCc3ccc4c(c3)CCN4C(=O)c3ccc(F)cc3)[nH]c2c1	none (no result: Giardia FBPA inh-1, Cycloheximide cs, LmPK inhibitor, Shiga inhibitor)
C(=C\c1ccccc1)/CN1CCN(Cc2ccc3c(c2)OCO3)CC1	Giardia FBPA inh-1 7.9µM | Giardia growth inactive | Mammalian tox inactive | Giardia FBPA inh-2 inactive | Rabbit aldolase inactive | GAPDH counter inactive
O=[N+]([O-])c1ccccc1/C=C/CN1CCN(Cc2ccc3c(c2)OCO3)CC1	Giardia FBPA inh-1 11µM | Giardia growth inactive[10.4 µM] | Mammalian tox inactive | Giardia FBPA inh-2 inactive | Rabbit aldolase inactive | GAPDH counter inactive
COc1ccc(C2(CNC(C)=O)CCCC2)cc1OC	none
CC1CN(CCCCN2C(=O)c3ccccc3C2=O)CC(C)O1 (stereo not drawn)	Giardia FBPA inh-1 22µM | Giardia growth inconclusive | Mammalian tox inactive | Giardia FBPA inh-2 inactive | Rabbit aldolase inactive | GAPDH counter inactive
Cc1cc(C)nc(NN2C(=O)C=CC2=O)n1	Sm TGR block inconclusive, Giardia FBPA inh-1 5µM | Giardia growth inconclusive | Mammalian tox inactive | Giardia FBPA inh-2 inactive | Rabbit aldolase inactive | GAPDH counter inactive
CCN1CCN(CC(=O)N/N=C/c2cc(Br)cs2)CC1	Giardia FBPA inh-1 18µM | Giardia growth inactive | Mammalian tox inactive | Giardia FBPA inh-2 inactive | Rabbit aldolase inactive | GAPDH counter inactive
CN(C)CC1CCn2c(c(C3=C(c4cn(C)c5ccccc45)C(=O)NC3=O)c3ccccc32)C1 (stereo not drawn)	none (no result: TbPYK inhibitor, Sm TGR block, LmPK inhibitor)
COC(=O)NC(c1ccco1)[C@@]1(C(=O)OC)CCCC1=O (stereo partly drawn)	none (no result: TbPYK inhibitor, Sm TGR block, Cycloheximide cs, LmPK inhibitor, Shiga inhibitor)
CC(C)(C)c1ccc(-n2ncc3c2CCCC3NC(=O)CN2CCCCC2=O)cc1 (stereo not drawn)	none
COc1ccc(CCn2c(NN=C(C)C)nc3c2c(=O)[nH]c(=O)n3C)cc1	Giardia FBPA inh-1 2.81µM | Giardia growth inactive | Mammalian tox inactive | Giardia FBPA inh-2 12.6µM | Rabbit aldolase inconclusive | GAPDH counter 14.1µM
